# Data from PubChem BioAssay (NCATS).
# Results filed as inconclusive are left out. Active and inactive are the calls of the source. The call rests on the fitted dose curve; in most records, active means well fitted cell-killing curve with a large enough effect; inconclusive means small, poorly fitted or top-dose-only effect, or effect the other way, or another doubt; inactive means no such curve, though single readings can be large or run the other way.
# Assay: Identifying Small Molecule Inhibitors of Pancreatic Cancer Stem Cells (Panc1, Adherent) (AID 1259362);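 on viability, % of control: compound exposure lasted 48 h before the viability read; plate controls were DMSO-treated cells for no effect and cell-free media wells for full effect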
# Details: Potency: viability; series mostly up to 46.1 µM; viability, % of control: at the top concentration
# Procedure, shortened: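 Viability is scored by CellTiter-Glo luminescence 48 h after dosing, expressed as percent activity against vehicle and no-cell references. Spheroid formats rely on cells cultured 14 days in stem cell media beforehand.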
# Potency means the concentration at half of the fitted maximal effect.
Compound,"viability, % of control",Potency
CC(C)(C(=O)NCC(F)(F)C(F)(F)F)C(=O)N[C@@H]1C(=O)Nc2ccccc2-c2ccccc21,128% (inactive),–
N#Cc1ccc(NC(=O)Nc2ccccc2Br)c2n[nH]nc12,117% (inactive),–
CC1=C(/C=C/C(C)=C/C=C/C(C)=C/C(=O)Nc2ccc(O)cc2)C(C)(C)CCC1,–,23.5 µM (active)
NC(CO)(CO)CCc1ccc(Sc2cccc(OCc3ccccc3)c2)cc1Cl,78% (inactive),–
OC[C@H]1O[C@@H](n2cnc3c2NC=NC[C@@H]3O)C[C@H]1O,93.9% (inactive),–
CC(C)[C@H](CO)Nc1nc(Nc2ccc(C(=O)O)c(Cl)c2)c2ncn(C(C)C)c2n1,124% (inactive),–
